The supplement of paper PMC3334620
Over roughly 33,000 sequences, “E-score (-0.5 to 0.5)” has its median near -0.04; the highest 2% begin near 0.36. What follows is part of a selection rich in the highest values, with near analogues and random picks from the rest.

biological target: T1, Hmlalpha2 (UniProt P0CY09); assay: PBM E-score (8-mer binding enrichment) (E-score (-0.5 to 0.5)); higher = stronger / more preferred TF binding; conditions: protein concentration: 200 nM; construct: GST-full length
T1 sequence: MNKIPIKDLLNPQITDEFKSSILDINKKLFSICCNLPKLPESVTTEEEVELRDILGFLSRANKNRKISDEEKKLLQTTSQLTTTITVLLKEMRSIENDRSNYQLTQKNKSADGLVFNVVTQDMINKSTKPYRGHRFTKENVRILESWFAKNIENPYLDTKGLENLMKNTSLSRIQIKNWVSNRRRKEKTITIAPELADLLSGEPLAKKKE
Outline: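 PURExpress in vitro transcription/translation supplied GST-tagged yeast transcription factors, either full-length or DNA-binding domain. Applied at about 100-200 nM to universal all-10-mer Agilent arrays double-stranded by primer extension, the bound protein was detected with fluorescent anti-GST. E-scores, modified Wilcoxon-Mann-Whitney statistics, were given by the Universal PBM Analysis Suite to ungapped eight-base words pooled with their reverse complements after masliner normalisation.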

| Sequence | PBM E-score |
| --- | --- |
| CCCGCCAC | -0.152 |
| GACGCTCA | -0.111 |
| GTTGTGCA | -0.00044 |
| AATGTATA | 0.315 |
| TACAAGGA | 0.291 |
| AACATATA | 0.286 |
| AGTACATG | 0.415 |
| TGTGTTAA | 0.471 |
| ACGGCGAT | -0.0673 |
| CAGACACA | 0.035 |
| AGTTTACG | 0.278 |
| CAACACGA | 0.419 |
| CATACCAA | 0.141 |
| ACACGTCG | 0.302 |
| CGTTAACG | 0.211 |
| GCGTGTAA | 0.486 |
| TAATTTCA | 0.182 |
| ATCCTCCA | -0.166 |
| ATCACGGA | -0.189 |
| CACCTCAC | 0.0105 |
| ATCTCGGA | -0.115 |
| ATTGTACC | 0.0764 |
| AAGCGTGT | 0.371 |
| CCCTTTAC | 0.134 |
| GCGTAGAA | 0.313 |

| Sequence | PBM E-score |
| --- | --- |
| ACACATAG | 0.282 |
| TAATTACA | 0.462 |
| ATGGCATA | -0.0529 |
| ATACATAG | 0.415 |
| CGTAATAC | 0.378 |
| AGGCCCGC | -0.162 |
| CATGTAAG | 0.47 |
| CAATGTAC | 0.217 |
| AATCATGG | 0.0457 |
| CCTTAGAG | -0.462 |
| ATCTACAA | 0.307 |
| AATGCTCG | 0.0169 |
| GAGGTCTA | -0.0189 |
| CGCGTTAC | 0.212 |
| CATGTAAC | 0.456 |
| AACACGTT | 0.403 |
| GTACACAC | 0.357 |
| CACGTTAA | 0.376 |
| AGTAGACG | 0.0433 |
| CATGCGAC | 0.0966 |
| GTGGACCA | -0.0852 |
| CTGTCAAC | 0.198 |
| CCCATATC | -0.145 |
| CGGGGCGC | -0.244 |
| GGAATAGA | -0.0449 |

| Sequence | PBM E-score |
| --- | --- |
| ATGTCATA | 0.311 |
| ACATGAAG | 0.338 |
| CTACATGA | 0.421 |
| AGTACATA | 0.401 |
| ACACGCGC | 0.304 |
| CAAGAGCA | -0.00496 |
| AGTGCAGG | -0.159 |
| ATACACAA | 0.42 |
| CGCTCTGA | -0.135 |
| AGTGGATG | -0.0671 |
| GAAAAACC | -0.0498 |
| CATTACGA | 0.214 |
| TACGTAAA | 0.41 |
| CACAGATC | -0.0314 |
| ATACACTA | 0.149 |
| CCATTAAG | -0.0773 |
| CGTTTAGA | -0.00881 |
| ATCACACA | 0.228 |
| ACATGCTC | 0.388 |
| TAGGTGGA | -0.0803 |
| GACAGGCC | -0.143 |
| ACCACGGG | -0.213 |
| CTGTGTAC | 0.35 |
| TATCTAAA | 0.141 |
| CGGAACCC | -0.13 |

| Sequence | PBM E-score |
| --- | --- |
| CTCTGTAA | 0.195 |
| ACCAATTA | 0.195 |
| CCCTTATC | -0.0289 |
| GTTATAGA | 0.368 |
| AACACGCT | 0.387 |
| CGTTAAAA | 0.272 |
| CGAAACCC | -0.121 |
| ACTGTTCG | 0.0673 |
| AATCTCCA | 0.042 |
| ACGTAGAG | 0.224 |
| GCCTGTTA | 0.139 |
| ACACATGT | 0.394 |
| CTTGGTCC | -0.159 |
| ATGTGTGC | -0.0456 |
| ATCAACAT | 0.44 |
| CTCCTAAG | -0.115 |
| GGCATGGA | -0.113 |
| ATACACCG | 0.145 |
| ACATAACC | 0.222 |
| CTGTGTAA | 0.483 |
| AACACGTC | 0.377 |
| CTCTGTTA | 0.23 |
| AAACCGAG | -0.204 |
| ATATGTGA | 0.234 |
| ATTAACAG | 0.261 |

| Sequence | PBM E-score |
| --- | --- |
| GGCGTGCA | -0.128 |
| ATACATAA | 0.392 |
| CGTTAGGA | 0.0405 |
| ATTCACCA | 0.0468 |
| CTTGTGAA | 0.182 |
| GACACGGC | 0.223 |
| CTTGTACC | 0.0814 |
| CTTACACA | 0.408 |
| ACCAGCAC | -0.0704 |
| GCTGTACA | 0.154 |
| AATACGTA | 0.317 |
| CACACATA | 0.214 |
| AGAGATAG | -0.0703 |
| GGCCTACC | -0.247 |
| CCCGATTC | -0.0455 |
| CGAAACTC | -0.242 |
| CTCACACA | 0.114 |
| ATGTGTTA | 0.429 |
| TTGTACAA | 0.442 |
| CGTAACGC | 0.193 |
| CGAAGATA | -0.04 |
| AGGGGAGC | -0.33 |
| CGCGTGTA | 0.458 |
| AAACGTAT | 0.278 |
| ACCTAACT | 0.00114 |

| Sequence | PBM E-score |
| --- | --- |
| CTTTTATA | 0.0262 |
| GAGTAGAA | 0.147 |
| CTGGAACC | -0.109 |
| ACGATTAC | 0.383 |
| GTCGCCAC | -0.316 |
| CACCTTCC | -0.11 |
| AGGTCCAA | -0.112 |
| ATGTAAAG | 0.473 |
| GAAGATAA | 0.242 |
| GGATCCAA | -0.0601 |
| AACATAAA | 0.28 |
| CCTGTTAA | 0.288 |
| ACCAAATA | 0.191 |
| TCCTACCA | -0.318 |
| ACACCCAG | 0.0143 |
| TGGCGTAA | 0.108 |
| CGTTACAC | 0.385 |
| GGATGGAA | -0.175 |
| AATTGCGT | 0.201 |
| ATTTTTAA | 0.237 |
| GTATAATA | 0.368 |
| ACGCGTAC | 0.345 |
| CCTACTCG | -0.202 |
| ATGTAGAA | 0.43 |
| AGGCCTTC | -0.156 |

| Sequence | PBM E-score |
| --- | --- |
| ATCAACAA | 0.306 |
| AATGTTAA | 0.364 |
| AGCATGTA | 0.458 |
| GGACATAA | 0.05 |
| AACTACGT | 0.186 |
| TGGATACA | 0.17 |
| ACACAGCA | 0.358 |
| CACTAGGA | -0.225 |
| ACATACAA | 0.325 |
| GATGTAGC | -0.0783 |
| TTACGTAA | 0.426 |
| ACACTACT | 0.105 |
| TCCGCCGA | -0.0873 |
| AAAGAGCT | -0.0941 |
| CGGGGAGA | -0.256 |
| ACTGCCTC | -0.0994 |
| GTGTATTA | 0.421 |
| ACTCTGTA | 0.204 |
| GTGAAGAA | 0.181 |
| GTTATGAA | 0.186 |
| CCGGCAGC | -0.36 |
| CAACATGA | 0.449 |
